Only some compounds are listed: those with a hit (about 12% of all), similar ones and a draw of the others.
PLK1 PBD inh: inhibitors of human PLK1 polo-box domain binding; Plk1 PBD binding of FITC phosphopeptide, fluorescence polarization; Potency, µM, inactives show max response, negative = inhibition, usual class: inhibitors; 2.8% of 360,000 active; AID 720504; note: series mostly up to about 57 µM; % is set by controls: 0 for no effect and ±100 for the full control effect; nearly all actives have a fitted effect of over 65% in size
G9a inh: blocks human histone lysine methyltransferase G9a. Q96KQ7. G9a H3K9 monomethylation, AlphaScreen, 2 h. Potency, µM (top dose mostly 102 µM), without a hit: top-dose activity, negative = inhibition, most hits filed as inhibitors. 8.8% of 350,000 active. AID 504332; note: % is set by controls: 0 for no effect and ±100 for the full control effect; nearly all actives have a fitted effect of over 75% in size
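Enzyme 20 nM + cpd, 15 min RT; add b-H3K9 pep 500 nM / SAM 20 uM; 2 h RT; anti-H3K9me1 Ab 0.5 ug/mL + SA donor / anti-rabbit acceptor beads 20 ug/mL each, 10 min; AlphaScreen read.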
JMJD2A Tudor: inhibitors of human JMJD2A Tudor domain | AID 504339 | AlphaScreen JMJD2A-Tudor / H3K4me3 peptide binding | O75164 | Potency, µM (top dose mostly 114 µM), without a hit: at the highest dose activity change, negative = inhibition, hits mostly inhibitors | 4.4% of 390,000 active; note: % is set by controls: 0 for no effect and ±100 for the full control effect; nearly all actives have a fitted effect of over 50% in size
Target sequence (O75164 whole entry, looked up, the tested form may be a part): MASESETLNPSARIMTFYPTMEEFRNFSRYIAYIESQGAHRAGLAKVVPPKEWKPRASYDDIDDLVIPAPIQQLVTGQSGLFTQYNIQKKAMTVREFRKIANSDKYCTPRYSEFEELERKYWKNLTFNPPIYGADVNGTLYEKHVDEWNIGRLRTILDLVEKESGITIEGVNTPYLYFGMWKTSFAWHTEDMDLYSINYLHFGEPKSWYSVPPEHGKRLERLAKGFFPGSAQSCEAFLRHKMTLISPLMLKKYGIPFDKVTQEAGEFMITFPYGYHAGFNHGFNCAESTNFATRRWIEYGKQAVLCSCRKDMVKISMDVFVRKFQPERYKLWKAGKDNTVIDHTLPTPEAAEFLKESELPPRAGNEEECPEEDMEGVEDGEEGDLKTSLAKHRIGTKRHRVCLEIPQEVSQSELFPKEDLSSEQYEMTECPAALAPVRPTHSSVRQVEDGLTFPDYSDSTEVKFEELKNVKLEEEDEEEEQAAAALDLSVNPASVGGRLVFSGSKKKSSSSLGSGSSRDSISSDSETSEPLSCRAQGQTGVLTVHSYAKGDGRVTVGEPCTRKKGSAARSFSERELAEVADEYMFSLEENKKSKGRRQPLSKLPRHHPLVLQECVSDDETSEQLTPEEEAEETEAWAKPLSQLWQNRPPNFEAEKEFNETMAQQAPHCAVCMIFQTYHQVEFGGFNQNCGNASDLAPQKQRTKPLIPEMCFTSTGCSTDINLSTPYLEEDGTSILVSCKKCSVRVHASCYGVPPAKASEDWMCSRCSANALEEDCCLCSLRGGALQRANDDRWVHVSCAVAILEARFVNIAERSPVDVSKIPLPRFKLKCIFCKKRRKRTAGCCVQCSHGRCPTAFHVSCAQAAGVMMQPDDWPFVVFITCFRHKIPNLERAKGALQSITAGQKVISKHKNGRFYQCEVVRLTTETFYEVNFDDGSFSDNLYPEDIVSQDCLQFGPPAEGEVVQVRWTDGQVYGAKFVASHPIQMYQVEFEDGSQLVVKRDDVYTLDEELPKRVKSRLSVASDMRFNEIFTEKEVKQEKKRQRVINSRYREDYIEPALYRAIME
HP1b chromo inh: blocks HP1-beta chromodomain binding to methylated histone tails; P83916; AlphaScreen HP1-beta / biotin-H3K9me3 peptide binding; Potency, µM (doses to about 114 µM), inactives show at the top dose activity change, negative = inhibition, hits mostly inhibitors; 0.56% of 390,000 active; AID 540317; note: nearly all actives have a fitted effect of over 70% in size
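Compound inhibition of the preformed complex between 50 nM HP1-beta and 50 nM biotinylated H3K9me3 peptide was read by AlphaScreen. Buffer was PBS pH 7.4 with 0.01% Tween-20. Incubations ran 30 min at room temperature, with 10 ug/mL donor/acceptor beads.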
BAZ2B inh: inhibitors of human BAZ2B bromodomain; AID 504333; 4.4% of 360,000 active; Q9UIF8; AlphaScreen BAZ2B-H3K14Ac peptide displacement; Potency, µM (highest dose often 114 µM), for inactives: at the highest dose activity change, negative = inhibition, hits mostly inhibitors; note: % is set by controls: 0 for no effect and ±100 for the full control effect; nearly all actives have a fitted effect of over 60% in size
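Multi-concentration screen (max 110 uM) measuring displacement of acetylated histone H3 peptide from BAZ2B by AlphaScreen, using 50 nM protein, 50 nM peptide and 10 ug/mL streptavidin donor plus Ni-chelate acceptor beads.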
Sfp PPTase inh: blocks B. subtilis Sfp PPTase activity | Q9F4F7 | Biochemical Sfp PPTase activity, qHTS | Potency, µM, for inactives: largest response in the series, negative = inhibition, most hits filed as inhibitors | 3.5% of 310,000 active;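 note: the enzyme is Sfp with the accession as filed and its product quenches rhodamine fluorescence; 0% = enzyme reaction without inhibitor and -100% = no enzyme wells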
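Fluorescence-quenching assay: 15 nM Sfp-PPTase preincubated 15 min at room temperature with compound, then 5 uM rhodamine-CoA and 12.5 uM BHQ-2-labelled YbbR peptide added. Fluorescence (ex 525/em 598 nm) read at start and after 30 min; difference gives rate.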
Active calls of the source: *; ? = inconclusive; nt = no result given; [ ] = another dose, or the depositor's remark. Calls come from the whole dose curve; as a rule, active = well fitted curve in the direction sought with a large enough effect; inconclusive = small, poorly fitted or top-dose-only effect, or another doubt; inactive = no such curve, though single readings can be large; an effect the other way counts as inactive or inconclusive. Potency is the fitted concentration of half-maximal effect.

SMILES	PLK1 PBD inh	G9a inh	JMJD2A Tudor	HP1b chromo inh	BAZ2B inh	Sfp PPTase inh
CC(C)Cn1c(SCc2nc3ccccc3c(=O)[nH]2)nc2ccccc2c1=O	1%	2%	-8%	17%	89µM*	2%
Cc1ccc(S(=O)(=O)c2nnn3c2nc(Nc2ccc(C(C)C)cc2)c2sccc23)cc1C	nt	-3%[59 µM]	4%	35%	3%	nt
Cc1ccc(NC(=S)NCC2CCN(C(C)c3ccccc3)C2)cc1 (stereo not given)	?	50µM*	-10%	12%	0%	-24%
O=C(OCc1ccccc1)c1cccnc1Cl	0%	37%	25%	37%	18%	10%
COc1ccc(-c2oc3ncn4nc(-c5ccccc5OC)nc4c3c2-c2ccc(OC)cc2)cc1	nt	-29%[59 µM]	0%	24%	0%	nt
COc1ccc(NC(=O)Cn2c(=O)oc3cc(S(=O)(=O)N4CCCCC4C)ccc32)cc1 (stereo not given)	nt	6%[59 µM]	-7%	33%	-2%	nt
Cc1onc(-c2ccccc2)c1C(=O)Nc1sc2c(c1C(N)=O)CCC2	-23%	11µM*	-20%[57.1 µM]	?	?	?
CC(C)(C)c1nc(-c2ccccc2)nc2c1OCCC2	3%	-4%[2.33 µM]	46%	127%	59%	nt
Cc1ccc(Cn2c(CN3CCC(C(=O)NCCc4ccccc4)CC3)cc3ccccc32)cc1	nt	8.9µM*	40µM*	?	18µM*	nt
CN(c1ccccc1)c1nc(N)c([N+](=O)[O-])c(NC2CCCCC2)n1	-3%	-11%	-24%	3%	-26%	7%
Cc1cnc(C(=O)NC2CCSc3ccccc32)cn1 (stereo not given)	3%	45µM*	-5%	57%	-26%	4%
C=CC(=O)Nc1cccc(Oc2ncnc3[nH]cc(-c4cnc5ccccc5c4)c23)c1	-16%	nt	-11%	22%	nt	nt
CCN(C(=O)COC(=O)CCc1ccccc1OC)c1c(N)n(Cc2ccccc2)c(=O)[nH]c1=O	-7%	-30%	-17%	5%	15%	nt
Cc1c(NC(=O)/C(C#N)=C/c2ccccc2)c(=O)n(-c2ccccc2)n1C	-6%	71µM*	2%	13%	-10%	-4%
CCN(Cc1ccc(N(C)C)cc1)C(C)C(=O)Nc1ccc(S(=O)(=O)N2CCCC2)cc1 (stereo not given)	7%	20%[12.7 µM]	32µM*	-27%	40µM*	nt
Cc1ccc(NC(=O)c2cc(-c3ccc(C)o3)nc3ccccc23)cc1	?	10µM*	79µM*	-15%	-4%	10µM*
O=C(CN1C(=O)c2cccc3cccc1c23)Nc1ccc(S(=O)(=O)N2CCOCC2)cc1	-10%	19%[59 µM]	-14%	60%	20%	8%
COc1cccc(/C=N/N2CCN(c3ccccc3OC)CC2)c1	-6%	?	45µM*	-24%	?	0%
CC(=O)c1sc(NC(=O)COc2ccc(Cl)cc2C)nc1C	-4%	34%	-3%	10%	1%	9%
O=C(COc1cc2oc(=O)c3c(c2cc1Cl)CCCC3)NCC1CCC(C(=O)O)CC1 (stereo not given)	-4%	1%	-9%	34%	-23%	14%
CCOc1ccc(-c2nc(S(=O)(=O)c3ccccc3)c(N3CCOCC3)o2)cc1	-11%	50µM*	-20%	31%	-36%	?
CCN(CC)CCNC(CC(=O)Nc1ccc(Cl)cc1Cl)C(=O)O (stereo not given)	-5%	8.9µM*	-33%	26%	4%	-7%
CC(C)CN1C(=O)c2ccc(C(=O)Nc3ccc(O)cc3C(=O)O)cc2C1=O	-5%	?	-25%	-6%	?	7%
COc1ccc(OC)c(CN2CCCC(CO)C2)c1 (stereo not given)	-6%	9%[59 µM]	1%	18%	3%	0%
CC1=C(C)CS(=O)N(S(=O)(=O)c2ccccc2)C1 (stereo not given)	1.5µM*	8.9µM*	-20%	30%	3%	14µM*
SMILES	PLK1 PBD inh	G9a inh	JMJD2A Tudor	HP1b chromo inh	BAZ2B inh	Sfp PPTase inh
CCn1c(-c2ccccc2)c[nH]c1=S	-3%	?	8.9µM*	?	-38%	-23%
CC1CCC(NCCNC(=O)c2ccco2)CC1 (stereo not given)	3%	35µM*	20µM*	-9%	-36%	-1%
Cc1cc(Cl)ccc1OCC(=O)NN1C(=O)C2C3C=CC(C3)C2C1=O (stereo not given)	-5%	-5%	6%	31%	?	10%
O=CN1CCN(S(=O)(=O)c2ccc(S(=O)(=O)NC3CCCCC3)cc2)CC1	-4%	45µM*	-1%	6%	7%	-4%
Nc1cc(C(F)(F)F)ccc1S(=O)(=O)Nc1cccc2c1NCCC2	nt	nt	?	12%	nt	nt
C=CCNc1nc2c3ccccc3n(C(C)=O)c2s1	27µM*	32µM*	?	-2%	?	79µM*
Cc1ccc(NC(=O)Cc2ccccc2)c(C)c1	nt	-2%[59 µM]	nt	nt	-3%	-10%
O=C(Cc1ccsc1)NCC(=O)Nc1ccccc1Br	-13%	nt	-14%	36%	nt	nt
Cc1nc(NC2CCCCC2)c2nc(-c3ccccc3)n(CCN3CCCC3)c2n1	nt	nt	nt	nt	nt	0%
COc1cccc(C(=O)Nc2cc(Cl)c(O)c(Cl)c2)c1	-10%	45µM*	-15%	21%	-24%	8%
CCOC(=O)N1CCC(NC(=O)CS(=O)Cc2nc(-c3ccccc3C)oc2C)CC1 (stereo not given)	-28%	nt	-22%	48%	-4%	-1%
CCOCCCn1cc(C(=O)c2cc(Br)ccc2O)cc(C#N)c1=O	-6%	-28%[59 µM]	-8%	27%	56µM*	1%
NCCc1c(C(=O)O)[nH]c2ccc([N+](=O)[O-])cc12	21µM*	6%[12.7 µM]	-10%[11.4 µM]	-10%	-12%	7%
CS(=O)(=O)N(CC(=O)Nc1ccc(CC#N)cc1)c1ccc(C23CC4CC(CC(C4)C2)C3)cc1	2%	-42%	-24%	10%	-1%	12%
Cc1cccc(C(=O)Nc2c(C(=O)N(C)C)cnn2-c2ccccc2)c1	-21%	55%	-9%	45%	5%	13%
CCOC(=O)c1cc2c(=O)n3ccccc3nc2n(CCOC)c1=NC(=O)c1c(-c2ccccc2Cl)noc1C	nt	0%[59 µM]	5%	43%	4%	nt
COc1ccc(-c2cc3ncc(C)n3c(Nc3ncccc3C(N)=O)n2)cc1OC	nt	19µM*	nt	nt	nt	nt
O=c1cc(O)c2ccc(O)cc2o1	-8%	18%[59 µM]	-7%	21%	-6%	-9%
COc1ccc(C(=O)COC(=O)c2cnc(C)cn2)cc1OC	-7%	?	-6%	19%	2%	nt
N=c1nc(-c2ccccc2)n(-c2ccccc2)s1	nt	nt	5.6µM*	?	nt	nt
O=C(CN1CCN(Cc2ccc(Cl)cc2)CC1)N1CCc2ccccc21	-2%	-20%	-13%	13%	-23%	3%
Cc1ccsc1/C=C(\C#N)C(=O)Nc1c(C)n(C)n(-c2ccccc2)c1=O	-8%	?	-14%	30%	-31%	-30%
CCOc1ccc(N2CC(C(=O)Nc3ccc(S(=O)(=O)N4CCCC4)cc3)CC2=O)cc1 (stereo not given)	-3%	35µM*	-5%	18%	-2%	-29%

Source: PubChem BioAssay (National Center for Advancing Translational Sciences (NCATS))
